Only some compounds are listed: those with a hit (about 7.9% of all), similar ones and a draw of the others.
Cav3 T inh = inhibitors of human Cav3.2 T-type calcium channel | O95180 | Cav3.2-expressing cells, Fluo-4 calcium fluorescence FDSS; stronger effect = lower value | B-score at 10 µM | actives 4% (n = 100,000);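 active means single-dose well whose peak fluorescence ratio is a statistical outlier from its plate by either plate-standardised score or position-corrected B-score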
HER2 expr 66K = lowers expression of human Her2 kinase | P04626 | SKBR-3 HER2 protein level, AlphaScreen, 18-24 h; stronger effect = lower value | HER2 level % of control, % at 10 µM | actives 0.69% (n = 65,000) | AID 645;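 active means HER2 level under 5% of the carrier-only control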;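 further: 100% = DMSO carrier and 0% = 500 nM PU-H71 HSP90 inhibitor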
PLAP activator = activators of human placental alkaline phosphatase; P05187; purified PLAP enzyme, luminescent substrate read-out; stronger effect = higher value; activation fold at 20 µM; actives 1.2% (n = 96,000); AID 696; in the data active means activation fold above about 2
M1 ag = agonists of M1 muscarinic receptor; CHO-M1 cells, Fluo-4 calcium fluorescence, agonist mode; stronger effect = higher value; B-score at 10 µM; actives 3% (n = 64,000);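 active means fluorescence rise, raw or as B-score row- and column-corrected plate score, outside the 99.7% band of its plate's samples, either direction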
M1 antagonist = antagonists of rat M1 muscarinic receptor; P08482; CHO-M1 cells, Fluo-4 calcium, ACh EC80 antagonist mode; stronger effect = lower value; B-score at 10 µM; actives 3.4% (n = 64,000); AID 628;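 active means calcium fluorescence response, raw or row-and-column corrected B-score, differing from the plate sample mean either way at a set confidence level, mostly lower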
Target sequence (P08482 whole entry, looked up): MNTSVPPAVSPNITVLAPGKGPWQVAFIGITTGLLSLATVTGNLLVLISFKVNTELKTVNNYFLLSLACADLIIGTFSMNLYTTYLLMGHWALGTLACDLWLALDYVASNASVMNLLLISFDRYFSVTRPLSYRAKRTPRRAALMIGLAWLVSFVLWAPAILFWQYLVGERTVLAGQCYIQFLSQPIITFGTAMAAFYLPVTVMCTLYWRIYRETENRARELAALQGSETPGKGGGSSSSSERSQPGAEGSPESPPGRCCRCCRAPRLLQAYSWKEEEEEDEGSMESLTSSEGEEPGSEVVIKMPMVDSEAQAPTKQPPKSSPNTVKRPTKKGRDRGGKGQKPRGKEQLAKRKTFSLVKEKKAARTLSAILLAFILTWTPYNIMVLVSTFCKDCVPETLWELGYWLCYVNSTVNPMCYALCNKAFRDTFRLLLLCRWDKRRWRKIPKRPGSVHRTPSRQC
* = called active by the depositor; x = no result shown.

SMILES	Cav3 T inh	HER2 expr 66K	PLAP activator	M1 ag	M1 antagonist
CC1=CC(C#N)(C#N)C(C#N)(C#N)C(c2ccccc2)N1 (stereo not given)	-2.32	79.7	1.6	25.4*	-0.279
O=C(NCc1ccccc1)c1ccc(C(=O)N(C2CCCCC2)C2CCCCC2)cc1	-5.85*	x	1.6	x	x
Cc1ccc(F)c(C2C3C=CCC(c4cccc(-c5ccc(N(C)C)cc5)c4)C3C(=O)N2Cc2ccccc2)c1 (stereo not given)	0.843	x	x	x	x
COc1ccc(C)cc1NC(=O)CSc1nnc(CC(=O)Nc2ccccc2C)n1C	-0.318	x	1.6	x	x
O=C(CN1CCCCC1)Nc1nnc(-c2ccccc2)s1	-2	77.3	2*	0.59	0.436
CCOc1cccc(N2C(=O)CC(NCc3ccc(S(N)(=O)=O)cc3)C2=O)c1 (stereo not given)	-0.341	95.1	1.2	-0.351	-0.465
CS(=O)(=O)N(CC(=O)N1CCN(c2cccc(Cl)c2)CC1)C1CCCCC1	-0.197	74.9	1.1	-0.0765	0.00826
Nc1c(S(=O)(=O)c2cccc(Cl)c2)c2nc3ccccc3nc2n1/N=C/c1ccc(O)c(O)c1	-0.7	-13.1*	1	0.21	0.717
CCOC(=O)CC(=O)CSc1ccc2nnc(-c3cccc(F)c3)n2n1	1.35	75.1	1.2	-0.584	0.114
COCc1[nH]nc2c1C1(C(=O)N(C)c3ccccc31)C(C#N)=C(N)O2 (stereo not given)	0.105	104.9	1	-0.16	-0.171
COC(=O)Nc1ccc(S(=O)(=O)N(CCO)CC(F)(F)C(F)F)cc1	-0.107	-18.8*	0.8	0.786	-0.796
Cc1nn(Cc2ccc(Cl)c(Cl)c2)c(C)c1NC(=O)c1sc2ccccc2c1Cl	-8.11*	x	1.6	x	x
COc1ccc(OC)c(NC(=O)CSc2nc3ccccc3c(=O)n2CCNC(C)=O)c1	3.59*	93.3	x	0.835	0.242
O=C(NCc1cccc(Br)c1)c1cc(-c2ccccc2)nn1CC1CC(c2cccc([N+](=O)[O-])c2)=NO1 (stereo not given)	-1.83	x	x	x	x
CCn1c(SCC(=O)Nc2nccs2)nnc1-c1ccc(S(=O)(=O)N2CCCCCC2)cc1	-0.969	x	1.4	x	x
CCCCc1nc(NCCN2CCOCC2)c(C#N)c2c1COC(C)(C)C2	-0.48	100.6	1.6	-2.56	0.104
CCN(Cc1nc2ccccc2c(=O)[nH]1)Cc1cc(=O)oc2cc(OC)ccc12	2.27	x	1.7	x	x
NS(=O)(=O)c1ccc2c(c1)C1C=CCC1C(C1CC=CCC1)N2 (stereo not given)	-3.17	x	1	x	x
CS(=O)(=O)N1CCN(c2ccccc2NC(=O)c2ccco2)CC1	-0.207	x	0.9	x	x
CC(=O)C1=C(O)C(=O)N(c2cccc(C(=O)O)c2)C1c1ccc(F)cc1 (stereo not given)	x	100.8	x	-0.0846	0.056
COc1ccc(-c2nc(CN3CCC(C(=O)NC(C)C)CC3)c(C)o2)cc1OC	x	95.8	x	-0.0624	-0.379
CCOC(=O)c1cc(C(C)(C)C)oc1CNC(=O)c1c(C)oc2c1CCCC2	-4.63*	x	x	x	x
COc1ccccc1NS(=O)(=O)c1cc(C(=O)N2CC(C)CC(C)C2)ccc1C (stereo not given)	-2.65	x	1.7	x	x
COc1ccc(Nc2ncc(C(=O)O)c3ccccc23)cc1	0.939	x	0.9	x	x
Brc1ccccc1OCCOCCOc1cccc2cccnc12	-4.66*	x	x	x	x
SMILES	Cav3 T inh	HER2 expr 66K	PLAP activator	M1 ag	M1 antagonist
Cc1ccc(Cn2nnc3c(=O)[nH]c(C(=O)NCc4ccco4)nc32)cc1	-0.798	76.8	2*	0.37	-0.539
CCOC(=O)N1CCC(Nc2c(-c3ccc(C)c(C)c3)c(=O)c2=O)CC1	0.899	95.9	1.1	-0.187	0.113
Nc1nc(SCC(=O)Nc2ccccc2Sc2ccc(Cl)cc2)n[nH]1	-5.89*	x	1.6	x	x
CCOc1ccccc1NC(=O)NC1(C(=O)N2CCN3CCCC3C2)CCCCC1 (stereo not given)	0.118	92.7	2.1*	-0.0233	0.511
COc1ccc(-c2csc(NC(C)c3nc4cc(C(F)(F)F)ccc4n3CCOCCO)n2)cc1 (stereo not given)	-1.29	x	x	x	x
CCN(CC)S(=O)(=O)c1ccc2c(c1)C(=NO)c1cc(S(=O)(=O)N(CC)CC)ccc1-2	-5.75*	x	x	x	x
CCCC1(c2ccccc2)NC(=O)N(CC(=O)c2[nH]c(C)c(C(=O)OCC)c2C)C1=O (stereo not given)	-5.59*	91.8	1.6	0.351	0.751
O=c1cc(CO)oc(CN2CCN(c3cccc(C(F)(F)F)c3)CC2)c1O	1.07	x	2.2*	x	x
Cc1ccc(/C=N/Nc2ncc(Cl)cc2Cl)s1	-3.69	x	2.8*	x	x
COC(=O)c1ccc(C2Nc3ccc(/C(C)=N/NC(=O)C(OC)c4ccccc4)cc3C3C=CCC32)cc1 (stereo not given)	0.428	x	1.1	x	x
CC1c2[nH]c3ccccc3c2CCN1C(=O)Nc1ccccc1 (stereo not given)	-11.8*	64.4	x	-0.0832	-0.674
CC1CCN(S(=O)(=O)c2ccc(NC(=O)CN3CCN(c4ccccc4)CC3)cc2)CC1	-0.374	49.2	1.1	-0.76	-0.827
CCCc1nnc(NC(=O)C(CC)OC(=O)c2cc(C)nc3ccccc23)s1 (stereo not given)	-4.32*	x	1.3	x	x
CCCCc1ccc(CC2S/C(=C(\C#N)C(=O)N3CCOCC3)N(c3ccccc3)C2=O)cc1 (stereo not given)	-3.89*	x	1.6	x	x
CCC1(CC)Cc2ccccc2-c2nc(CN3CCOCC3)[nH]c(=O)c21	-0.676	123.4	1.7	0.432	-0.101
N#C/C(=N\Nc1cccc(Cl)c1)C(=O)c1ccccc1	-9.16*	x	1.2	x	x
Cc1ccc(-n2nnnc2SCC(=O)NNC(=O)c2ccco2)c(C)c1	0.178	x	2*	x	x
Cc1cc(Cl)c(S(=O)(=O)Nc2ccc3c(c2)OCO3)cc1OCC(N)=O	0.155	105.7	1.3	-0.17	0.0979
CN(C(=O)c1cccc(C#N)c1)c1nnc(-c2cnccn2)s1	0.269	85.3	1	2.43	0.146
COc1cccc(/C=N/NC(=O)c2ccc(OCc3cccc(Br)c3)cc2)c1	-5.97*	x	1.2	x	x
CO/N=C(/CNC(=O)c1ccc(F)cc1)c1ccc(Cl)cc1	x	x	1	x	x
COc1ccc(NC2=NCC(=O)N2c2ccccc2)c(OC)c1	-0.447	100.1	1	-0.162	0.943
Cc1cccc(OCc2nnc(SCC(=O)Nc3sc(C)c(C)c3C#N)n2C)c1	-0.0869	63.9	1	-0.0111	0.564
Cc1nnc(N2C(=O)C(O)=C(C(=O)c3ccco3)C2c2ccc(F)cc2)s1 (stereo not given)	0.476	111.0	1.2	17.8*	-0.283
CCOc1ccc(-c2nnc(NC(=O)c3ccc(OCC(C)C)c(OC)c3)o2)cc1	-4.19*	100.7	1.1	0.073	-0.101
COc1cccc(NC(=O)N2CCN(c3cccc(C)c3)C(C)C2)c1 (stereo not given)	-4.89*	79.1	1.2	-1.33	-0.503
CCOC(=O)N1CCN(C2=NC3(CCCCC3)C(C#N)C(=O)N2)CC1 (stereo not given)	-0.639	122.4	1	0.0683	-0.506
CCN(CC)C(=O)N1c2ccccc2C=Cc2ccccc21	-8.58*	x	0.8	x	x

Compound activity from PubChem BioAssay.
